# Several values for one entry are separate records, joined by “and”; a condition that tells them apart may be missing. Identical values can stand only once. Inconclusive results are not listed. Entries that show only a call come without a potency. Activity calls are given as the source filed them. Unless noted, the call rests on the fitted dose curve. Starred links: 1 amine or outer side, 2 acyl side, 3 side chain; linkers in the order of their positions; H or OH if unused. Positions of bridges follow the written chain, without caps; N, C: chain ends. Non-standard residues stand in square brackets, D forms with d. Residues, ends and D or L forms follow the SMILES beside them. ξ: configuration not given here. *: point of attachment. ΔAla(3-NHCONH2) = NC(=O)NC=C(N)C(=O)O; X1 = NC1=NCCC(C(N[*:1])C(=O)[*:2])N1; ξβ3hOrn = NCCCC(N)CC(=O)*; Dap = NC[CH](N)C(=O)O
# System: not listed separately
# Experiment: qHTS for Inhibitors of the Functional Ribonucleoprotein Complex (vRNP) of Lymphocytic Choriomeningitis Arenaviruses (LCMV): Viability assay - alamar blue signal for LCMV Primary Screen (AID 1347085; calls by dose curve; tested in HEK293 reporter line; further: nearly all actives have a fitted effect of over 80% in size)
# Conditions: alamar blue viability counter-screen, LCMV vRNP screen cells; series mostly up to 57.5 µM
# Potency means the concentration at half of the fitted maximal effect.
Compound,Potency,"activity change, negative = lower viability"
CC(C)C[C@H](NC(=O)[C@H](Cc1ccccc1)NC(=O)c1cnccn1)B(O)O,685 nM (active),–
Cc1[nH]c(=O)c(C#N)cc1-c1ccncc1,inactive,–
CC(C)NCC(O)c1ccc(O)c(O)c1 (stereo not drawn),inactive,–
CCCNCC(O)COc1ccccc1C(=O)CCc1ccccc1 (stereo not drawn),inactive,–
CN1CCc2cccc3c2[C@H]1Cc1ccc(O)c(O)c1-3,inactive,–
COc1ccc2nc(S(=O)Cc3ncc(C)c(OC)c3C)[nH]c2c1 (stereo not drawn),inactive,–
O=C(CCCCCCC(=O)Nc1ccccc1)NO,7690 nM (active),–
C=C(c1ccc(C(=O)O)cc1)c1cc2c(cc1C)C(C)(C)CCC2(C)C,inactive,–
CC(C)[N+](C)(CCOC(=O)C1c2ccccc2Oc2ccccc21)C(C)C,inactive,–
CN1CCN(C2=Nc3cc(Cl)ccc3Nc3ccccc32)CC1,inactive,–
CC/C=C(\C(=O)N[C@@H]1C(=O)N2C(C(=O)OCOC(=O)C(C)(C)C)=C(COC(N)=O)CS[C@H]12)c1csc(N)n1,inactive,–
NCCCC(N)CC(=O)NCC1NC(=O)C(CO)NC(=O)C(N)CNC(=O)C(C2CCN=C(N)N2)NC(=O)C(=CNC(N)=O)NC1=O (stereo not drawn) (H-[Dap]S[Dap](ξβ3hOrn)[ΔAla(3-NHCONH2)][X1]; lactam 1-C; configuration not given here),–,-4.22% [at 0.757 µM] (inactive)
CC1=C(C(=O)O)N2C(=O)[C@@H](NC(=O)[C@H](N)c3ccc(O)cc3)[C@H]2SC1,inactive,–
CN(C)c1ccc(O)c2c1C[C@H]1C[C@H]3[C@H](N(C)C)C(=O)C(C(N)=O)=C(O)[C@@]3(O)C(=O)C1=C2O,inactive,–
COc1cc(NC(C)CCCN)c2ncccc2c1 (stereo not drawn),inactive,–
O=C1C(=O)c2ccccc2C(O)=C1C1CCC(c2ccc(Cl)cc2)CC1 (stereo not drawn),inactive,–
CC[C@@]1(O)C(=O)OCc2c1cc1n(c2=O)Cc2cc3c(CN(C)C)c(O)ccc3nc2-1,1720 nM (active),–
CC(C)(C)C(=O)OCOP(=O)(COCCn1cnc2c(N)ncnc21)OCOC(=O)C(C)(C)C,inactive,–
COc1cc(Cc2cnc(N)nc2N)cc(OC)c1OC,inactive,–
CC(=O)O[C@]1(C(C)=O)CC[C@H]2[C@@H]3C=C(C)C4=CC(=O)CC[C@]4(C)[C@H]3CC[C@@]21C,inactive,–

Compound,Potency,"activity change, negative = lower viability"
O=c1n(CCCN2CCN(c3cccc(Cl)c3)CC2)nc2ccccn12,inactive,–
CO[C@H]1C=CO[C@@]2(C)Oc3c(C)c(O)c4c(O)c(c(/C=N/N5CCN(C)CC5)c(O)c4c3C2=O)NC(=O)/C(C)=C\C=C[C@H](C)[C@H](O)[C@@H](C)[C@@H](O)[C@@H](C)[C@H](OC(C)=O)[C@@H]1C,inactive,–
CCCN(CCc1cccs1)[C@H]1CCc2c(O)cccc2C1,inactive,–
CC[C@@H]([C@H](C)O)n1ncn(-c2ccc(N3CCN(c4ccc(OC[C@@H]5CO[C@@](Cn6cncn6)(c6ccc(F)cc6F)C5)cc4)CC3)cc2)c1=O,inactive,–
O=C(O)CCCc1ccccc1,inactive,–
CN(C)CCC[C@@]1(c2ccc(F)cc2)OCc2cc(C#N)ccc21,inactive,–
O[C@@H](CNC[C@H](O)[C@H]1CCc2cc(F)ccc2O1)[C@@H]1CCc2cc(F)ccc2O1,inactive,–
N[C@@H](C(=O)N[C@@H]1C(=O)N2C(C(=O)O)=C(Cl)CS[C@H]12)c1ccccc1,inactive,–
Cc1ccccc1C(OCCN(C)C)c1ccccc1 (stereo not drawn),inactive,–
CN(C)C(=N)N=C(N)N,inactive,–
COc1cc2c(cc1OC)[C@@H]1CC(=O)[C@@H](CC(C)C)CN1CC2,inactive,–
CN/C(=C\[N+](=O)[O-])NCCSCc1ccc(CN(C)C)o1,inactive,–
O[C@@H]1CO[C@H]2[C@@H]1OC[C@@H]2O,inactive,–
O=C(O)c1cn(C2CC2)c2cc(N3CCNCC3)c(F)cc2c1=O,inactive,–
Cc1cc2c(s1)Nc1ccccc1N=C2N1CCN(C)CC1,inactive,–
O=C(CCCN1CCC(O)(c2ccc(Cl)cc2)CC1)c1ccc(F)cc1,inactive,–
CC(C)(O)c1ccccc1CC[C@@H](SCC1(CC(=O)O)CC1)c1cccc(/C=C/c2ccc3ccc(Cl)cc3n2)c1,inactive,–
CN(C)CCOC(C)(c1ccccc1)c1ccccn1 (stereo not drawn),inactive,–
CC(=O)Nc1nnc(S(N)(=O)=O)s1,inactive,–

# Biological target: Nucleoprotein (Lymphocytic choriomeningitis virus (strain Armstrong)) (UniProt P09992)
# Experiment: qHTS for Inhibitors of the Functional Ribonucleoprotein Complex (vRNP) of Lymphocytic Choriomeningitis Arenaviruses (LCMV): LCMV Primary Screen - GLuc reporter signal (AID 1347086); further: nearly all actives have a fitted effect of over 70% in size
# Conditions: LCMV minigenome vRNP cell assay, Gaussia luciferase reporter; series mostly up to 57.5 µM
# Nucleoprotein (Lymphocytic choriomeningitis virus (strain Armstrong)), sequence (P09992 whole entry, looked up): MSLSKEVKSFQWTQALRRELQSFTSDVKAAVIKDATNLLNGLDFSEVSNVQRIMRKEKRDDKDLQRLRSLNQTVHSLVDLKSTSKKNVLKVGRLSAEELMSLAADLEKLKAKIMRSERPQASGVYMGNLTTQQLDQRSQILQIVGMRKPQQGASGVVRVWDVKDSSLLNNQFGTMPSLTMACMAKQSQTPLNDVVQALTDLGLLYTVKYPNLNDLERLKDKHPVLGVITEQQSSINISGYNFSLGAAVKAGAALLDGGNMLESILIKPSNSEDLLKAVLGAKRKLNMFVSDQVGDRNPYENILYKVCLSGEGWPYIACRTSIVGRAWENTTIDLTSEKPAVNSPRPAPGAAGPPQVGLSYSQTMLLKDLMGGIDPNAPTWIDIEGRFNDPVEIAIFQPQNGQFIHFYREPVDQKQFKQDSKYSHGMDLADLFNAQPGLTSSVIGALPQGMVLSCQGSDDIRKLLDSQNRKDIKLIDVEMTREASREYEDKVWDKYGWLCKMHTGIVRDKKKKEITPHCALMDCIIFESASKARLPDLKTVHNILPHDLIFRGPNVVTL
Compound,Potency,"activity change, negative = inhibition"
CC(C)C[C@H](NC(=O)[C@H](Cc1ccccc1)NC(=O)c1cnccn1)B(O)O,344 nM (active),–
Cc1[nH]c(=O)c(C#N)cc1-c1ccncc1,inactive,–
CC(C)NCC(O)c1ccc(O)c(O)c1 (stereo not drawn),inactive,–
CCCNCC(O)COc1ccccc1C(=O)CCc1ccccc1 (stereo not drawn),inactive,–
CN1CCc2cccc3c2[C@H]1Cc1ccc(O)c(O)c1-3,inactive,–
COc1ccc2nc(S(=O)Cc3ncc(C)c(OC)c3C)[nH]c2c1 (stereo not drawn),inactive,–
O=C(CCCCCCC(=O)Nc1ccccc1)NO,inactive,–
C=C(c1ccc(C(=O)O)cc1)c1cc2c(cc1C)C(C)(C)CCC2(C)C,inactive,–
CC(C)[N+](C)(CCOC(=O)C1c2ccccc2Oc2ccccc21)C(C)C,inactive,–
CN1CCN(C2=Nc3cc(Cl)ccc3Nc3ccccc32)CC1,inactive,–
CC/C=C(\C(=O)N[C@@H]1C(=O)N2C(C(=O)OCOC(=O)C(C)(C)C)=C(COC(N)=O)CS[C@H]12)c1csc(N)n1,inactive,–
NCCCC(N)CC(=O)NCC1NC(=O)C(CO)NC(=O)C(N)CNC(=O)C(C2CCN=C(N)N2)NC(=O)C(=CNC(N)=O)NC1=O (stereo not drawn) (H-[Dap]S[Dap](ξβ3hOrn)[ΔAla(3-NHCONH2)][X1]; lactam 1-C; configuration not given here),–,-2.08% [at 0.757 µM] (inactive)
CC1=C(C(=O)O)N2C(=O)[C@@H](NC(=O)[C@H](N)c3ccc(O)cc3)[C@H]2SC1,inactive,–
CN(C)c1ccc(O)c2c1C[C@H]1C[C@H]3[C@H](N(C)C)C(=O)C(C(N)=O)=C(O)[C@@]3(O)C(=O)C1=C2O,inactive,–
COc1cc(NC(C)CCCN)c2ncccc2c1 (stereo not drawn),inactive,–
O=C1C(=O)c2ccccc2C(O)=C1C1CCC(c2ccc(Cl)cc2)CC1 (stereo not drawn),inactive,–
CC[C@@]1(O)C(=O)OCc2c1cc1n(c2=O)Cc2cc3c(CN(C)C)c(O)ccc3nc2-1,2.82 µM (active) and 3.06 µM (active),–
CC(C)(C)C(=O)OCOP(=O)(COCCn1cnc2c(N)ncnc21)OCOC(=O)C(C)(C)C,inactive,–
COc1cc(Cc2cnc(N)nc2N)cc(OC)c1OC,inactive,–
CC(=O)O[C@]1(C(C)=O)CC[C@H]2[C@@H]3C=C(C)C4=CC(=O)CC[C@]4(C)[C@H]3CC[C@@]21C,inactive,–

Compound,Potency,"activity change, negative = inhibition"
O=c1n(CCCN2CCN(c3cccc(Cl)c3)CC2)nc2ccccn12,inactive,–
CO[C@H]1C=CO[C@@]2(C)Oc3c(C)c(O)c4c(O)c(c(/C=N/N5CCN(C)CC5)c(O)c4c3C2=O)NC(=O)/C(C)=C\C=C[C@H](C)[C@H](O)[C@@H](C)[C@@H](O)[C@@H](C)[C@H](OC(C)=O)[C@@H]1C,inactive,–
CCCN(CCc1cccs1)[C@H]1CCc2c(O)cccc2C1,inactive,–
CC[C@@H]([C@H](C)O)n1ncn(-c2ccc(N3CCN(c4ccc(OC[C@@H]5CO[C@@](Cn6cncn6)(c6ccc(F)cc6F)C5)cc4)CC3)cc2)c1=O,inactive,–
O=C(O)CCCc1ccccc1,inactive,–
CN(C)CCC[C@@]1(c2ccc(F)cc2)OCc2cc(C#N)ccc21,inactive,–
O[C@@H](CNC[C@H](O)[C@H]1CCc2cc(F)ccc2O1)[C@@H]1CCc2cc(F)ccc2O1,inactive,–
N[C@@H](C(=O)N[C@@H]1C(=O)N2C(C(=O)O)=C(Cl)CS[C@H]12)c1ccccc1,inactive,–
Cc1ccccc1C(OCCN(C)C)c1ccccc1 (stereo not drawn),inactive,–
CN(C)C(=N)N=C(N)N,inactive,–
COc1cc2c(cc1OC)[C@@H]1CC(=O)[C@@H](CC(C)C)CN1CC2,inactive,–
CN/C(=C\[N+](=O)[O-])NCCSCc1ccc(CN(C)C)o1,inactive,–
O[C@@H]1CO[C@H]2[C@@H]1OC[C@@H]2O,inactive,–
O=C(O)c1cn(C2CC2)c2cc(N3CCNCC3)c(F)cc2c1=O,inactive,–
Cc1cc2c(s1)Nc1ccccc1N=C2N1CCN(C)CC1,inactive,–
O=C(CCCN1CCC(O)(c2ccc(Cl)cc2)CC1)c1ccc(F)cc1,inactive,–
CC(C)(O)c1ccccc1CC[C@@H](SCC1(CC(=O)O)CC1)c1cccc(/C=C/c2ccc3ccc(Cl)cc3n2)c1,inactive,–
CN(C)CCOC(C)(c1ccccc1)c1ccccn1 (stereo not drawn),inactive,–
CC(=O)Nc1nnc(S(N)(=O)=O)s1,inactive,–

# Reference: PubChem BioAssay (NCATS)
